Source: the supplement of paper PMC10849652
The full data set covers some 8,800 targets. This sample favours those with a hit. About 0.5% of all pairs of compound and target were hits. A number with no mark means an inactive call.

compound: c1ccc([C@@H]2C[C@H]2NC2CCNCC2)cc1; experiment: log2 fold change, soluble protein after heating vs DMSO (PISA); higher = thermal stabilisation; K562 lysate, 10 uM; active = over 0.2 and 3.5 SD of the protein, either way, in both replicates (recomputed)
Method in brief: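 The values are log-two fold changes in thermal stability compared with solvent controls and come from duplicates. They were obtained by TMTpro 16plex LC-MS/MS, with channel sums equalised, on the supernatant after 21,000xg for 90 min. That supernatant came from crude K562 extract at 1 mg/mL protein treated with 10 μM compound for 30 min, heated for 3 min across 48°C-58°C, pooled and brought to 0.5% NP-40 at 4°C.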

Chain of UniProt Q96DX7 (Q96DX7 whole entry, looked up): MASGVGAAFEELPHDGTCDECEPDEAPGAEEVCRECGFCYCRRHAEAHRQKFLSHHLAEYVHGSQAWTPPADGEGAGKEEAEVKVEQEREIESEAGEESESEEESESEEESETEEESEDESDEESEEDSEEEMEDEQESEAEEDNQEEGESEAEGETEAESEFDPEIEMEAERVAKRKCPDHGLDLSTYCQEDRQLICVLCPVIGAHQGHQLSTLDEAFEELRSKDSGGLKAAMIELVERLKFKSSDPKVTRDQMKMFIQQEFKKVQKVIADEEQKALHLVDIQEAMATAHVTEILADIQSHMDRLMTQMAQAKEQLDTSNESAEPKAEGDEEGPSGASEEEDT
Chain of UniProt P33981 (P33981 whole entry, looked up): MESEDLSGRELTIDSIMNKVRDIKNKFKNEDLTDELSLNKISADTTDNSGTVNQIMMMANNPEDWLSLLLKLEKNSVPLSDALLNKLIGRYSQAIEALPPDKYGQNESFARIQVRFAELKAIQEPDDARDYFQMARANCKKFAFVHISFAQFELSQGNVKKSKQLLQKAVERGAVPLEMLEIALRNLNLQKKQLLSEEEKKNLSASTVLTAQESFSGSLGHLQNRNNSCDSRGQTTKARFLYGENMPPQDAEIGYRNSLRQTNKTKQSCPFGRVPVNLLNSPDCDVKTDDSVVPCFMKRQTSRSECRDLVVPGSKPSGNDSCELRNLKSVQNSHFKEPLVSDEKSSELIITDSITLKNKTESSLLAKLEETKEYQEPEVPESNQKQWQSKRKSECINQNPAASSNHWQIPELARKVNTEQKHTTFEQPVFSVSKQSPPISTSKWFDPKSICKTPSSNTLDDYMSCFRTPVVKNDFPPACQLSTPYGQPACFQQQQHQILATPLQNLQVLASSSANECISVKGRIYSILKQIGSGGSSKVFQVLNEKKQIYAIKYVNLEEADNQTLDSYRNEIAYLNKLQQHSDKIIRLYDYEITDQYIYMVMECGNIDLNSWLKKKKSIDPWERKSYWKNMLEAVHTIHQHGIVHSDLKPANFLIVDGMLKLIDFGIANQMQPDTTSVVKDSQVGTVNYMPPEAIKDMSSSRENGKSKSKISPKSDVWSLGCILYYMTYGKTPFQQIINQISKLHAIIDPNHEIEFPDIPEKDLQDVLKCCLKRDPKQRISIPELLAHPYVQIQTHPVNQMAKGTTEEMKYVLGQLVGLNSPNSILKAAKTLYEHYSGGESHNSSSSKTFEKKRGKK
Chain of UniProt Q9NUY8 (Q9NUY8 whole entry, looked up): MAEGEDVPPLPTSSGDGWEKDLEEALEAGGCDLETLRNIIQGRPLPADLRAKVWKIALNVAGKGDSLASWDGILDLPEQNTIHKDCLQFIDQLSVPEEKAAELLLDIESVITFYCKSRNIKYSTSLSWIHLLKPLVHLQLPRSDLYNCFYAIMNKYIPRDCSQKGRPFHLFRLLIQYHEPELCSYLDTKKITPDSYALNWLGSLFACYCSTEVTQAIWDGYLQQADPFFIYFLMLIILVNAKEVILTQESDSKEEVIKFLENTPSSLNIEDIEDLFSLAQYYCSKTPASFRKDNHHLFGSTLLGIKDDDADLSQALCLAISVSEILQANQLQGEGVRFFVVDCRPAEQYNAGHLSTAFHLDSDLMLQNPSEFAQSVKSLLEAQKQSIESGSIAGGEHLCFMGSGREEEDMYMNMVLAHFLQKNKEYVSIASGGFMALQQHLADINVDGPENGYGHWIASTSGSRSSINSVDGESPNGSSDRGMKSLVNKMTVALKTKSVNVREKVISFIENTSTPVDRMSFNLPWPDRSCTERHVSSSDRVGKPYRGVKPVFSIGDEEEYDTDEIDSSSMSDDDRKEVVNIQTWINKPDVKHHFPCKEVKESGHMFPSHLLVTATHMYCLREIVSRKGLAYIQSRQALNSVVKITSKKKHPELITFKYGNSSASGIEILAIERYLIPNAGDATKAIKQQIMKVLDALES
Chain of UniProt O94842 (O94842 whole entry, looked up): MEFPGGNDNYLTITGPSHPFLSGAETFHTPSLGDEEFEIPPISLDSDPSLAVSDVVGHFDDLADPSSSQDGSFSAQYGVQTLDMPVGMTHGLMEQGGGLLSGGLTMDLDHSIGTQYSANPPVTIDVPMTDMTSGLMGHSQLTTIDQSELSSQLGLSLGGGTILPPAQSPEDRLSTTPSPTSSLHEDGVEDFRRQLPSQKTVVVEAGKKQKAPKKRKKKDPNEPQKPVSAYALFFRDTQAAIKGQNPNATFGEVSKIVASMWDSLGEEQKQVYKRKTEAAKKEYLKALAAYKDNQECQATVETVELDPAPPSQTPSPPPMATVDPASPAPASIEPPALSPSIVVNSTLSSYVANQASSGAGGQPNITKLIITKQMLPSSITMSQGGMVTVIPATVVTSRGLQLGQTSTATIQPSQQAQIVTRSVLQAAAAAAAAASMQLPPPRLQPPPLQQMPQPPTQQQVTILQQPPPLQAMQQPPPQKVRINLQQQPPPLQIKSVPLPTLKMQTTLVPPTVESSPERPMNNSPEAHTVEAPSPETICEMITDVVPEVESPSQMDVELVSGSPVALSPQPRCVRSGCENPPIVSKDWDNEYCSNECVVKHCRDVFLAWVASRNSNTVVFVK
Chain of UniProt Q9NZI7 (Q9NZI7 whole entry, looked up): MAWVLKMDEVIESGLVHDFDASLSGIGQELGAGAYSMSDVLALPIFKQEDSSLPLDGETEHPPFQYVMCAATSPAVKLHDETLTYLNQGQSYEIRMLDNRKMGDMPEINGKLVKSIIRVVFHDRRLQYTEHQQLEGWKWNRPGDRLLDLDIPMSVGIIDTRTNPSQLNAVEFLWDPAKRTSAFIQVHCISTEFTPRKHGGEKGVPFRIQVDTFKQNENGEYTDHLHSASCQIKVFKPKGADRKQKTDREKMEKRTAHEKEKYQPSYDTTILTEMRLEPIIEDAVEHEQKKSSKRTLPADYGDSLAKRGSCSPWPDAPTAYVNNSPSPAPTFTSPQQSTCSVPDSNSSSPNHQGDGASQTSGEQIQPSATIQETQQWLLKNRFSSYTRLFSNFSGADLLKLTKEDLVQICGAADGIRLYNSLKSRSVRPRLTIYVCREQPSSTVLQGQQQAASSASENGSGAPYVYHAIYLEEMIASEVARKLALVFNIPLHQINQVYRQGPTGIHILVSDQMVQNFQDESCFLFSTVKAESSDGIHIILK
Chain of UniProt Q9UHD2 (Q9UHD2 whole entry, looked up): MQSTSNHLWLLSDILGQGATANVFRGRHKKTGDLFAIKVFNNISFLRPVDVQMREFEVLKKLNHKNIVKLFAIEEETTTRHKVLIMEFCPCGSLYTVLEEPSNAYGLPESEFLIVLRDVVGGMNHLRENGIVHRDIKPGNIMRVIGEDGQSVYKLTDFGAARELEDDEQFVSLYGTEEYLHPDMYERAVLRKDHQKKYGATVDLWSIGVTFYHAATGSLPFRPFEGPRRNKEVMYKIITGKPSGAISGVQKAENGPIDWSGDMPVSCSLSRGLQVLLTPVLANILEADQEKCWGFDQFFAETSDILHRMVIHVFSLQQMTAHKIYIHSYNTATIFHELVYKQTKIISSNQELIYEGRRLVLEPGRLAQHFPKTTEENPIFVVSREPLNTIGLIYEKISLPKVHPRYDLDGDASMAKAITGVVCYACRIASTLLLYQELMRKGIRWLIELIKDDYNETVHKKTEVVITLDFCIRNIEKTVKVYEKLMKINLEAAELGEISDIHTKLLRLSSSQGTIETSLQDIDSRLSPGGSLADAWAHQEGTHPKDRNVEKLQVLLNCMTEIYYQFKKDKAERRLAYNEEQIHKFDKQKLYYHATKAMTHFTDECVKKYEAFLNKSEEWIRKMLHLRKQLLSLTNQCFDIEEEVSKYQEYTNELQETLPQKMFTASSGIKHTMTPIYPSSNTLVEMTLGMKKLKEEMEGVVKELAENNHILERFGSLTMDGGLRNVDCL
Chain of UniProt P07437 (P07437 whole entry, looked up): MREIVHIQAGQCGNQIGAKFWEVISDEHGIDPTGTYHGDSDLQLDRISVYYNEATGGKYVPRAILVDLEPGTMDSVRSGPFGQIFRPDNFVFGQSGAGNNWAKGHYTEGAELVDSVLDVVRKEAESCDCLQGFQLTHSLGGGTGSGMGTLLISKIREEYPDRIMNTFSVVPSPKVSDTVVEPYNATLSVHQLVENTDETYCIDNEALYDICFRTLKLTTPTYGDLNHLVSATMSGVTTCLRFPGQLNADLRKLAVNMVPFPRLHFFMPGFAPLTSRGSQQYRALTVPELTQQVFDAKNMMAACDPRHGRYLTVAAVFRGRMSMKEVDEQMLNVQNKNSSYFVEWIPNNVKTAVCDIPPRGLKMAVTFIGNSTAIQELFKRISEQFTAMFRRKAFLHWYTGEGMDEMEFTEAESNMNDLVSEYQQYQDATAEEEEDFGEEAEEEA
Chain of UniProt Q8N0Z6 (Q8N0Z6 whole entry, looked up): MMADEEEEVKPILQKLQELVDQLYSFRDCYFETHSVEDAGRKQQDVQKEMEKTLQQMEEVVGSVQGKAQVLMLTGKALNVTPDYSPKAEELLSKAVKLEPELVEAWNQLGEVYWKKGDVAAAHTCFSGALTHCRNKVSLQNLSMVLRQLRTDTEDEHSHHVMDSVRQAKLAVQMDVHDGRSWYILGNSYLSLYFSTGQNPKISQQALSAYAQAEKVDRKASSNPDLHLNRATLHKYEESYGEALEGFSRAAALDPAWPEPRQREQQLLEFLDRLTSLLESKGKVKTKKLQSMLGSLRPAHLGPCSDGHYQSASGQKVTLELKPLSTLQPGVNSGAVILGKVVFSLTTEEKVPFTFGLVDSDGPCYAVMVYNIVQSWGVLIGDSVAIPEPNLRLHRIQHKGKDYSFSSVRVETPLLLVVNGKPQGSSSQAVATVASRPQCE
Chain of UniProt Q5JUR7 (Q5JUR7 whole entry, looked up): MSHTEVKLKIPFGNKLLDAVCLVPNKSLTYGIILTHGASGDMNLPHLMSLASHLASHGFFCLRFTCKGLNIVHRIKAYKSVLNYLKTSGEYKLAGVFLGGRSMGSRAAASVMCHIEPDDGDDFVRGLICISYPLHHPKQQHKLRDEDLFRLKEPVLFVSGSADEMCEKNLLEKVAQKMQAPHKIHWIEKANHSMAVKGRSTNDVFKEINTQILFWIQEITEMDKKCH

Target | log2 fold change
TSFM (UniProt P43897) | -0.092
TOX4 (UniProt O94842) | -0.146
TUBGCP3 (UniProt Q96CW5) | 0.037
TEX30 (UniProt Q5JUR7) | -0.038
UBP1 (UniProt Q9NZI7) | 0.056
UBAP2 (UniProt Q5T6F2) | -0.119
TRIM44 (UniProt Q96DX7) | 0.083
TMEM87A (UniProt Q8NBN3) | -0.128
TK1 (UniProt P04183) | -0.116
TBK1 (UniProt Q9UHD2) | -0.023
TMPO (UniProt P42167) | -0.023
TTC5 (UniProt Q8N0Z6) | 0.002
TUBB (UniProt P07437) | -0.001
UBE4A isoform 2 (UniProt Q14139) | 0.051
TGOLN2 isoform 7 (UniProt O43493) | -0.069
TBL3 (UniProt Q12788) | 0.014
TYW3 (UniProt Q6IPR3) | -0.067
TBC1D23 (UniProt Q9NUY8) | -0.024
TTK (UniProt P33981) | 0.003
TSPAN13 (UniProt O95857) | -0.131
TRMT12 (UniProt Q53H54) | 0.076
TIMM44 (UniProt O43615) | -0.003
TRIP12 isoform 2 (UniProt Q14669) | 0.062
